Screens deposited in PubChem by The Scripps Research Institute Molecular Screening Center.
Rows were chosen to be rich in hits. Some 3.4% of all compounds tested hit in one or more screens of this group.
TEAD-YAP block: TEAD-YAP interaction inhibition, primary screen, TEAD-YAP interaction inhibitor project, luminescence, HEK-TIYL cells | TEAD-Gal4/YAP UAS-luciferase luminescence | inhibition, % at 9.12 µM | 1.4% of 640,000 active; in the data active = inhibition above about 32%
FBW7 activator: FBW7 E3 ligase activators, primary screen, biochemical, AlphaScreen, human; AlphaScreen FBW7–phospho-cyclin E peptide binding, activator screen; F-box/WD repeat-containing protein 7 (Homo sapiens), Q969H0; normalized activity (activation), % at 26.1 µM; 0.13% of 650,000 active; in the data active = normalized activity above about 1.9%;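 note: purified mutant Fbw7 with reduced substrate affinity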
Target sequence (Q969H0 whole entry, looked up): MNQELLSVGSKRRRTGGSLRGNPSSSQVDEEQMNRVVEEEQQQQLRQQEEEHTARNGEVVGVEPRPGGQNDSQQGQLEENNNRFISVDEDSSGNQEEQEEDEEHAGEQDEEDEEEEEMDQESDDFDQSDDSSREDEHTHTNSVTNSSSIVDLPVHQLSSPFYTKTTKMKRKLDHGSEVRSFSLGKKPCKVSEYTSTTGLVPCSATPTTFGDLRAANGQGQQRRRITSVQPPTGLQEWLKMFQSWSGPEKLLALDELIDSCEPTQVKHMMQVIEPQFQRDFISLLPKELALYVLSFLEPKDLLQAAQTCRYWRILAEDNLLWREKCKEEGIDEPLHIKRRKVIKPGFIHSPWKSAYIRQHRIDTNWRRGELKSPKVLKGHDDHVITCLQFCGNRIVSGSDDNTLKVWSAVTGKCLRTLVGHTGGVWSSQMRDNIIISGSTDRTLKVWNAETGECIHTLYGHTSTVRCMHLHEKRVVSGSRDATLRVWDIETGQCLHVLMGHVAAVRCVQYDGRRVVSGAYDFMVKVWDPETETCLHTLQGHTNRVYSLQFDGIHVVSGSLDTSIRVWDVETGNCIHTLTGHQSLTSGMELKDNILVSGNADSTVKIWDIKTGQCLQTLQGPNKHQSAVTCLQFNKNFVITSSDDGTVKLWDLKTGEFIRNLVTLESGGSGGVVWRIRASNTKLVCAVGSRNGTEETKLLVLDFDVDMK
GPR151 activ: activators of human GPR151, primary screen, cell-based, PathHunter beta-arrestin, luminescence. PathHunter beta-arrestin GPR151 cells. activation, % at 11.2 µM. 1% of 650,000 active. AID 1508602, 2020; in the data active = activation above about 4.9%
MITF primary: MITF inhibitors, primary screen, biochemical, AlphaScreen, human; 0.91% of 650,000 active; inhibition, % at 2.6 µM; AlphaScreen MITF homodimerization, bead proximity signal; AID 1259374, 2018; in the data active = inhibition above about 50%
Each line names hits and unclear results; the compound was inactive in the other large screens.

CCOC(=O)c1c(NC(=O)C(C)Sc2nnc(CNC(=O)c3cccc(OC)c3)n2CCc2ccccc2)sc2c1CCC2 (configuration not stated)	none
Cc1cc(C(=O)NC2CC2)c2ccccc2n1	none
COc1ccc(/C=C2\C=C(c3ccccc3)N(c3ccc(C)cc3Br)C2=O)cc1	TEAD-YAP block 47
Clc1ccc(CNc2ncnc3ccccc23)cc1	TEAD-YAP block 57
N[C@@H](Cc1ccccc1)c1nc2ccc(-c3ccncc3)cc2c(=O)[nH]1	TEAD-YAP block 61.0
CCOC(=O)c1c(NC(=O)CCCN2C(=O)c3ccccc3C2=O)sc2c1CCCC2	none
CC(=O)N1CCCC(c2ncncc2-c2ccncc2)C1 (configuration not stated)	none
O=C(NCc1ccccc1)/C(=C\C=C\c1ccccc1)NC(=O)c1ccc([N+](=O)[O-])cc1	TEAD-YAP block 55.6
COc1ccc(NS(=O)(=O)c2ccc(Cc3ccc(S(=O)(=O)Nc4ccc(OC)cc4OC)cc3)cc2)c(OC)c1	TEAD-YAP block 37
CC1CC(C)(C)NC(=S)N1CC(=O)N1CC(=O)N(CCc2ccccc2)C(=O)C1 (configuration not stated)	none
CC(=O)NC(c1ccc(N(C)C)cc1)c1cc(Cl)c2cccnc2c1O (configuration not stated)	none
COc1ccccc1-n1c(SCC(=O)Nc2cccc(F)c2)nnc1-c1cccnc1	TEAD-YAP block 45.6
O=C(CCN1CCCO1)N1CCCC(CNS(=O)(=O)c2cccs2)C1 (configuration not stated)	none
NC(CCCc1ccccc1)c1ccc2c(c1)OCCO2 (configuration not stated)	TEAD-YAP block 55
CCCn1ncc(CN2CCC(n3nccc3NC(C)=O)CC2)c1C	none
N[C@@H](Cc1ccccc1)c1nc2ccc(-c3cn[nH]c3)cc2c(=O)[nH]1	TEAD-YAP block 75.0
Cc1nn(C)c(C)c1-c1nc(NCCCN2CCCC2=O)c2ncn(-c3ccsc3)c2n1	TEAD-YAP block 55.9
O=C(O)C1CCCCC1C(=O)Nc1nncs1 (configuration not stated)	none
O=C(CCc1ccccc1)NNC(=O)C(c1ccccc1)c1ccccc1	none
CC(=O)c1ccc(NC(=O)Cn2c(-c3nonc3N)nc3ccccc32)cc1	none
COc1cc(C(=O)Nc2ccc(-c3nc4ccccc4[nH]3)cc2)cc(OC)c1OC	TEAD-YAP block 32.0
CC1=C(C(=O)OCc2ccccc2)C(c2ccc(C)c([N+](=O)[O-])c2)NC(=O)N1C (configuration not stated)	none
COc1cc([N+](=O)[O-])cc(/C=N/NC(=O)c2ccncc2)c1O	MITF primary 83
COc1ccc(C(=O)Nc2cc(Cl)ccc2O)cc1Cl	none
CCC(=O)N1CCN(c2ccc(NC(=O)c3ccco3)cc2Cl)CC1	none
Fc1cc(-c2ccnc(Nc3ccc(-c4ncn[nH]4)cc3)n2)cc(N2CCOCC2)c1	TEAD-YAP block 74
Cc1cnc(Nc2ccc3ncccc3c2)nc1Nc1ccc2c(c1)OCO2	TEAD-YAP block 44
CCCCc1ccc(C(=O)Oc2ccc(-c3ccc(CCC)cn3)cc2)cc1	TEAD-YAP block 69.7
COc1ccc2c(c1)OC/C(=C\c1ccc(OC)c(O)c1)C2=O	TEAD-YAP block 42
O=C1C2=C(Nc3[nH]c(=O)[nH]c(=O)c3C2c2ccc(Cl)cc2)c2ccccc21 (configuration not stated)	TEAD-YAP block 42
c1ccc(Nc2cc(-c3ccnc(Nc4ccccc4)c3)ccn2)cc1	TEAD-YAP block 38
Nc1ccc2oc(-c3ccc(F)cc3Cl)nc2c1	TEAD-YAP block 37.2
COCCn1c(/C=C/c2ccccc2)nc2ccccc21	none
C=CCNC(=S)NC1(C)CCS(=O)(=O)C1 (configuration not stated)	none
COc1ccc2c(c1)O/C(=C\c1ccc(OC(C)=O)c(OC)c1)C2=O	TEAD-YAP block 43
COc1ccc(CCNC2CC(=O)N(c3ccc(F)cc3)C2=O)cc1 (configuration not stated)	none
CC(=O)Nc1ccc(NC(=O)c2ccc(-c3c(C)noc3C)s2)cc1	none
Cc1ccc(NC(=O)CSc2nnnn2-c2ccccc2)cc1C	none
COc1ccc(N2C(N)=C(C#N)C(c3ccc(OC)c(OC)c3)C3=C2CC(C)(C)CC3=O)cc1 (configuration not stated)	TEAD-YAP block 40.0
CNC(=O)c1ccccc1Nc1cc(NC(=O)C2CCc3ccccc32)ncc1C(F)(F)F (configuration not stated)	TEAD-YAP block 79
C/C(=N\NC(=O)c1ccc([N+](=O)[O-])cc1Cl)c1ccc(O)cc1O	none
O=C(c1ccc(S(=O)(=O)c2ccc(Br)cc2)c([N+](=O)[O-])c1)N1CCCCCC1	TEAD-YAP block 35
Cc1cc2nc3c(nc2cc1C)-c1ccccc1C3=O	TEAD-YAP block 33
NC(=O)c1ccccc1NC(=O)c1ncoc1-c1ccccc1C(F)(F)F	TEAD-YAP block 49
COc1cccc(N=C/C(C(=O)C(F)(F)F)=C(\O)c2cccs2)c1	TEAD-YAP block 82
CCN(C(=O)CCl)c1nc(-c2ccc(Cl)cc2)cs1	none
CCOC(=O)c1csc2c1CCC/C2=N/O	TEAD-YAP block 50.5
c1ccc(-c2ccc(-c3nc(-c4ccccn4)no3)cc2)cc1	TEAD-YAP block 95
Nc1ccc(Oc2ccc3c(c2)C(=O)N(Cc2cccnc2)C3=O)cc1	TEAD-YAP block 35
CCC(C(=O)OC)S(=O)(=O)c1ccc(Cl)cc1 (configuration not stated)	none
O=C(O)CCCCCNC(=O)COc1ccc(Cl)cc1Cl	TEAD-YAP block 69.2
CCOC(=O)/C=C/C(=O)Nc1cc(Cl)c(Cl)cc1Cl	TEAD-YAP block 58
CNC(=O)c1ccccc1Nc1cc(Nc2ccc(N3CCOCC3)cc2OC)ncc1Br	none
CCOc1ccc(NC(=O)c2ccc(F)c(S(=O)(=O)N(CC)Cc3ccccc3)c2)cc1	TEAD-YAP block 61.7
CCN(CC)CCn1c2ccccc2n2cc(-c3ccc(Cl)c(Cl)c3)nc12	FBW7 activator 6.2
Cc1cc(C(=O)N2CCN(CC(=O)c3cccs3)CC2)c(C)o1	none
CCOc1ccc2[nH]cc(C(=O)N3CCNCC3)c(=O)c2c1	none
CC1CN(C(=O)c2c(NC(=O)c3ccccc3Cl)sc3c2CCC(C(C)(C)C)C3)CC(C)O1 (configuration not stated)	TEAD-YAP block 73
CCc1ccc2nc(N3CCCC(C(=O)O)C3)sc2c1 (configuration not stated)	TEAD-YAP block 58
O=C(NC1CC1)c1ccc(-c2cnn3c(N4CCC[C@H]4CO)ccnc23)cc1	none
COc1ccc(C2/C(=C(\O)c3ccccc3)C(=O)C(=O)N2c2nc3ccccc3s2)c(OC)c1 (configuration not stated)	none
